SMILES strings stand for the structures. Inconclusive results are not listed. A number with no mark means an inactive call. The source made the active and inactive calls. Unless noted, calls come from the whole dose curve; as a rule, active = well fitted curve in the direction sought with a large enough effect in the repeat runs; inconclusive = weak or mixed curves; inactive = no such curve, though single readings can be large; an effect the other way counts as inactive or inconclusive.
% is set by controls: 0 for no effect and ±100 for the full control effect.

Chain of Estrogen receptor (Homo sapiens) (P03372 whole entry, looked up): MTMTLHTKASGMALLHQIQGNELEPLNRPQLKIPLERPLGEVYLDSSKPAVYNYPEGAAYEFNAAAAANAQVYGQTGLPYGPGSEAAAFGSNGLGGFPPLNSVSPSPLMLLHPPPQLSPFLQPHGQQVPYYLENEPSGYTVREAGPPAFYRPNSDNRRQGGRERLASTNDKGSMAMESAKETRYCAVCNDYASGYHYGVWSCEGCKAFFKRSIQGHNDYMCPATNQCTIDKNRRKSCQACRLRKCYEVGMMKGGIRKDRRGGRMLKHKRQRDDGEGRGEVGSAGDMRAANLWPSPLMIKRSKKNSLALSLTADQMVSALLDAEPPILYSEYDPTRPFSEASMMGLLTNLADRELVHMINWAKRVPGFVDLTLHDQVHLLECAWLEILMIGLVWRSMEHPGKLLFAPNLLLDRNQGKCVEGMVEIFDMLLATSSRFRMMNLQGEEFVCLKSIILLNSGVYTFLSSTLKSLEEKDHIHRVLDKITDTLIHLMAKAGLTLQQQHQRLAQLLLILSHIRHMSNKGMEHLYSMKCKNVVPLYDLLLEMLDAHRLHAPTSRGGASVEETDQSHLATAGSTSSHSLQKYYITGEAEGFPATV

The first assay deals with Estrogen receptor (Homo sapiens) (UniProt P03372). Briefly: qHTS assay to identify small molecule antagonists of the estrogen receptor alpha (ER-alpha) signaling pathway using the BG1 cell line in the presence of 0.1 nM 17-beta-estradiol (AID 1259244). Note: nearly all actives have a fitted effect of over 50% in size. Note: potency is the fitted concentration of half-maximal effect. The settings on record: VM7Luc4E2 (BG1) ERE-luciferase, antagonist mode, 0.1 nM E2, 22 h; series mostly up to 92.4 µM; activity change, negative = inhibition: at the top concentration. The procedure, abridged:
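Seeding of stripped-serum-adapted VM7Luc4E2 cells, 24 h attachment, compound transfer, then 0.1 nM final 17beta-estradiol; after 22 h incubation, ONE-Glo reagent and luminescence reading.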
(In qHTS, concentration-response curves come from the screen itself.)
Regarding `C=Cc1ccc(OC(C)=O)cc1`, the “activity change, negative = inhibition” value was -1.73%.

`C[C@@H]1C[C@H]2[C@@H]3CCC4=CC(=O)C=C[C@]4(C)[C@@]3(F)[C@@H](O)C[C@]2(C)[C@@]1(O)C(=O)COP(=O)(O)O`: the “activity change, negative = inhibition” value was 40.9%.

Consider `Cc1ccc2c(c1[N+](=O)[O-])C(=O)c1ccccc1C2=O`, for which the “activity change, negative = inhibition” value was 32.2% [at 42.5 µM].

Consider `CC(C)(C(=O)c1cccnc1)c1cccnc1`, for which the “activity change, negative = inhibition” value is 0.475% [at 42.5 µM].

Regarding `CCN(Cc1cccc(S(=O)(=O)O)c1)c1ccc(C(=C2C=CC(=[N+](CC)Cc3cccc(S(=O)(=O)O)c3)C=C2)c2ccc(O)cc2S(=O)(=O)[O-])cc1`, the Potency is 16.6 µM (active).

System in another assay: not listed separately
Briefly: qHTS assay to identify small molecule phospholipidosis (PLD) inducers (AID 1259344; active = well fitted curve in the direction sought with a large enough effect; an effect the other way counts as inactive or inconclusive). Conditions: HepG2 phospholipidosis, LipidTOX Red imaging, 24 h; series mostly up to 38.3 µM; PLD induction: at the top concentration. Summed up: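 Image-based: LipidTOX Red pit count/intensity per well and per cell; HepG2, 24 h compound at 37 C, PFA fixation, Hoechst counterstain.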
Regarding `Nc1cccc2c(N)cccc12`, the “PLD induction” value is -4.72% [at 78.4 µM].

In the case of `CC(=O)Oc1cccc(O)c1`, the “PLD induction” value is -0.691%.

As for `Cc1ccc(N(CC2=NCCN2)c2cccc(O)c2)cc1`, the “PLD induction” value was 1.26%.

Regarding `C[C@@H]1[C@H](O)[C@@H](C)/C=C/C=C\C=C\C=C\C=C\C=C\C=C\[C@H](O[C@@H]2O[C@H](C)[C@@H](O)[C@H](N)[C@@H]2O)C[C@@H]2O[C@](O)(C[C@@H](O)C[C@@H](O)[C@H](O)CC[C@@H](O)C[C@@H](O)CC(=O)O[C@H]1C)C[C@H](O)[C@H]2C(=O)O` (stereo in doubt), the “PLD induction” value is 2.28%.

As to `O=C(NC(Cc1cc(=O)[nH]c2ccccc12)C(=O)O)c1ccc(Cl)cc1` (stereo not drawn), the “PLD induction” value was -0.238%.

With `CN1C(CSCC(F)(F)F)Nc2cc(Cl)c(S(N)(=O)=O)cc2S1(=O)=O` (stereo not drawn), the “PLD induction” value is 19.6%.

For `O=C(Nc1ccc(C(=O)O)c(O)c1)c1ccccc1`, the “PLD induction” value is -1.3%.

Take `C[C@@H]1C[C@H]2[C@@H]3CCC4=CC(=O)C=C[C@]4(C)[C@@]3(F)[C@@H](O)C[C@]2(C)[C@@]1(O)C(=O)COP(=O)(O)O`: the “PLD induction” value is -1.26%.

As to `CC(C)(C(=O)c1cccnc1)c1cccnc1`, the “PLD induction” value was -1.72% [at 15.5 µM].

System in a further assay: not listed separately
The assay is described as follows: qHTS assay to identify small molecule HDAC inhibitors (AID 1259364). For activity change, negative = inhibition: top concentration of the series differs between compounds. Note: potency is the fitted concentration of half-maximal effect.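 Note: wild-type HCT-116 cells with endogenous class I/II HDAC activity; nearly all actives have a fitted effect of over 45% in size.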 The settings on record: HCT-116 HDAC-Glo I/II luminescence, 2 h; series mostly up to 92.4 µM; activity change, negative = inhibition: at the top concentration. The procedure, abridged: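 After a 2 hr compound incubation (37C, 5% CO2), HCT-116 cells seeded at 1,500/well the day before received HDAC-Glo reagent; signal read as luminescence after 30 min at room temperature.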
Consider `COC(=O)CC(C(C)=O)C(=O)OC` (stereo not drawn), for which the “activity change, negative = inhibition” value was 3.52%.

As to `CC(C)(O)CCc1ccccc1`, the “activity change, negative = inhibition” value was -1.33%.

As for `Cc1cccc2sc(N)nc12`, the “activity change, negative = inhibition” value was -23%.

On to `CC(=O)Oc1cccc(O)c1`, for which the “activity change, negative = inhibition” value was 0.375% [at 42.5 µM].

Consider `CCc1ccc(C)cc1`, for which the “activity change, negative = inhibition” value was 0.469%.

Consider `COC(OC)OC`, for which the “activity change, negative = inhibition” value is -1.38%.

Take `Nc1ccc(F)cc1`: the “activity change, negative = inhibition” value was 1.48%.

For the molecule `CCCCCCCCCCCCCCCCCC(=O)OCC(CC)CCCC` (stereo not drawn), the “activity change, negative = inhibition” value is -2.38%.

Consider `CC(=O)OCCC(C)CC(C)(C)C` (stereo not drawn), for which the “activity change, negative = inhibition” value was 6.9%.

Regarding `CC(C)(O)c1coc(S(=O)(=O)NC(=O)Nc2c3c(cc4c2CCC4)CCC3)c1`, the “activity change, negative = inhibition” value was 2.2%.

Take `Cc1ccc(N(CC2=NCCN2)c2cccc(O)c2)cc1`: the “activity change, negative = inhibition” value was 2.49% [at 42.5 µM].

As for `CC(C)N(C)C`, the “activity change, negative = inhibition” value is 2.52%.

As for `CCC(=O)OCc1ccc(OC)cc1`, the “activity change, negative = inhibition” value is 5.9%.

With `C[C@@H]1[C@H](O)[C@@H](C)/C=C/C=C\C=C\C=C\C=C\C=C\C=C\[C@H](O[C@@H]2O[C@H](C)[C@@H](O)[C@H](N)[C@@H]2O)C[C@@H]2O[C@](O)(C[C@@H](O)C[C@@H](O)[C@H](O)CC[C@@H](O)C[C@@H](O)CC(=O)O[C@H]1C)C[C@H](O)[C@H]2C(=O)O` (stereo in doubt), the “activity change, negative = inhibition” value was -5.67%.

Turning to `O=C(NC(Cc1cc(=O)[nH]c2ccccc12)C(=O)O)c1ccc(Cl)cc1` (stereo not drawn), the “activity change, negative = inhibition” value was -0.0663% [at 42.5 µM].

Regarding `O=C(O)c1ccc(O)cc1O`, the “activity change, negative = inhibition” value is 1.86%.

Turning to `O=C(Nc1ccc(C(=O)O)c(O)c1)c1ccccc1`, the Potency is 1.68 µM (active).

For the molecule `Cc1ccc(N(CCO)CCO)cc1`, the “activity change, negative = inhibition” value is 0.118%.

As for `Cc1c(C2(c3cc(Br)c(O)c(Br)c3C)OS(=O)(=O)c3ccccc32)cc(Br)c(O)c1Br`, the Potency was 4.2 µM (active).

Turning to `C=Cc1ccc(OC(C)=O)cc1`, the “activity change, negative = inhibition” value was 6.05%.

As for `Cc1ccc2c(c1)CCCN2`, the “activity change, negative = inhibition” value is 0.905%.

For `CSSc1ccoc1C`, the “activity change, negative = inhibition” value is -4.68%.

As for `Cc1ccc(Cl)cc1N`, the “activity change, negative = inhibition” value is 17.3%.

Take `Cc1ccc2c(c1[N+](=O)[O-])C(=O)c1ccccc1C2=O`: the “activity change, negative = inhibition” value is -22.7% [at 42.5 µM].
